Assay outcomes as filed in PubChem.
JMJD2A Tudor inh – blocks the human JMJD2A Tudor domain | O75164 | AlphaScreen JMJD2A-Tudor / H3K4me3 peptide binding | Potency, µM (top dose mostly 114 µM), for inactives: top-dose activity change, negative = inhibition, most hits filed as inhibitors | 390,000 tested, 4.4% active; further: on the % scale 0 is the no-effect control and ±100 the full control effect; nearly all actives have a fitted effect of over 50% in size
HP1b binding inh – blocks HP1-beta chromodomain binding to methylated histone tails; P83916; AlphaScreen HP1-beta / biotin-H3K9me3 peptide binding; 390,000 tested, 0.56% active; Potency, µM (doses to about 114 µM), for the others: top-dose activity change, negative = inhibition, actives largely listed as inhibitors; AID 540317; further: nearly all actives have a fitted effect of over 70% in size
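HP1-beta protein (50 nM final) preincubated 30 min at room temperature with biotinylated H3(1-18)K9me3 peptide (50 nM) in PBS pH 7.4, 0.01% Tween-20, then compound added for 30 min. AlphaScreen streptavidin donor/nickel chelate acceptor beads (10 ug/mL final), 30 min dark, luminescence read.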
G9a block – G9a (human) methyltransferase inhibition; Q96KQ7; G9a H3K9 monomethylation, AlphaScreen, 2 h; Potency, µM (highest dose often 102 µM), for inactives: top-dose activity, negative = inhibition, hits mostly inhibitors; 350,000 tested, 8.8% active; AID 504332; further: on the % scale 0 is the no-effect control and ±100 the full control effect; nearly all actives have a fitted effect of over 75% in size
Target sequence (Q96KQ7 913-1193 limits assumed): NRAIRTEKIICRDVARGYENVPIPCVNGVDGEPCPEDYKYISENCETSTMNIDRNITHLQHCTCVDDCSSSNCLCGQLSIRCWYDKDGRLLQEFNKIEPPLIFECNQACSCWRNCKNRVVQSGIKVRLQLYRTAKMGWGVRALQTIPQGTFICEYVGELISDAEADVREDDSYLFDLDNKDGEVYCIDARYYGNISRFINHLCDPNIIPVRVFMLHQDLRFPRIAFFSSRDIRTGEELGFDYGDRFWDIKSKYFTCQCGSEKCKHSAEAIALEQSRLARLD
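Step 1: enzyme (final 20 nM) with compound, 15 min RT. Step 2: substrate peptide 500 nM and SAM 20 uM, 2 h RT. Step 3: anti-H3K9me1 antibody and AlphaScreen beads, 10 min, then plate read.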
BAZ2B inh – BAZ2B (human) inhibition | AID 504333 | AlphaScreen BAZ2B-H3K14Ac peptide displacement | Potency, µM (top dose mostly 114 µM), without a hit: top-dose activity change, negative = inhibition, most hits filed as inhibitors | 360,000 tested, 4.4% active; further: on the % scale 0 is the no-effect control and ±100 the full control effect; nearly all actives have a fitted effect of over 60% in size
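BAZ2B (50 nM) with biotin-H3(5-23)K14Ac peptide (50 nM) in PBS pH 7.4, 0.01% Tween-20, preformed 30 min, then compound 30 min at room temperature; top concentration 110uM. AlphaScreen streptavidin donor/nickel chelate acceptor beads (10 ug/mL final), 20 min dark, signal read.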
VDR inh – vitamin D3 receptor (human) inhibition; P11473; VDR-SRC2-3 peptide fluorescence polarization, 2 h; Potency, µM, inactives show max response, negative = inhibition, hits mostly inhibitors; 400,000 tested, 0.93% active; AID 504847; further: on the % scale 0 is the no-effect control and ±100 the full control effect
Target sequence (P11473 whole entry, looked up): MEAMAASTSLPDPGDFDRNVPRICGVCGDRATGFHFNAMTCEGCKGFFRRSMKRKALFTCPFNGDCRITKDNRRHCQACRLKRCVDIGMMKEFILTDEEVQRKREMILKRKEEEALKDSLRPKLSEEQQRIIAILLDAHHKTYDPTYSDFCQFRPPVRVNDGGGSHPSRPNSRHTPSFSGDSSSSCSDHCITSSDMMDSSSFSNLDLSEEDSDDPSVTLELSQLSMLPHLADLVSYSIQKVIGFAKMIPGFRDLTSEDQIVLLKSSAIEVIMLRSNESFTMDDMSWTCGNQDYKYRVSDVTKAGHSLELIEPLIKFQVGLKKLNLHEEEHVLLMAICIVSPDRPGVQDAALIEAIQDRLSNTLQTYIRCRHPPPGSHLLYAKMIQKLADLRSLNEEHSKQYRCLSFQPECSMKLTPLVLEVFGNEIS
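The screen uses fluorescence polarization to detect compounds that interfere with recruitment of the SRC2-3 coactivator peptide to VDR; plates are read after 2 h at room temperature.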
PLK1 PBD inh – blocks phosphopeptide binding to human PLK1 polo-box domain | Plk1 PBD binding of FITC phosphopeptide, fluorescence polarization | Potency, µM, without a hit: max response, negative = inhibition, usual class: inhibitors | 360,000 tested, 2.8% active | AID 720504; further: series mostly up to about 57 µM; on the % scale 0 is the no-effect control and ±100 the full control effect; nearly all actives have a fitted effect of over 65% in size
Numbers without * were called inactive; ? = inconclusive; . = no result given; [ ] = dose if it differs, or a comment. This is a sample that favours compounds with a hit; in the whole collection about 11% have one here. The call rests on the fitted dose curve; in most records, active means well fitted curve in the direction sought with a large enough effect; inconclusive means small, poorly fitted or top-dose-only effect, or another doubt; inactive means no such curve, though single readings can be large; an effect the other way counts as inactive or inconclusive. Potency means the concentration at half of the fitted maximal effect.

SMILES	JMJD2A Tudor inh	HP1b binding inh	G9a block	BAZ2B inh	VDR inh	PLK1 PBD inh
COc1ccc(/C=N/N2C(C)CCCC2C)cc1O (stereo not drawn)	1.7%	13.0%	5.2%[2.33 µM]	8.7%	2.0%	-1.2%
COc1ccc(C2c3cccn3CCN2S(=O)(=O)c2ccc([N+](=O)[O-])cc2)cc1 (stereo not drawn)	-34.7%	-4.4%	12.6µM*	?	12.7%	.
CC(=O)SC(C)CC(=O)NCc1ccccc1 (stereo not drawn)	-10.5%	7.1%	20.2%	-7.5%	-3.9%	-12.2%
Cc1cn([C@H]2C[C@@H](N=[N+]=[N-])[C@@H](CO)O2)c(=O)[nH]c1=O	.	.	16.4%[12.7 µM]	.	.	.
CC(C)[C@H](NC(=O)c1ccccc1)C(=O)OCc1nnc(-c2ccccc2)o1	22.4µM*	?	-49.2%	.	-0.6%	26.7µM*
CCCCCOC(=O)Cn1c(=O)c2c(nc(N3CCOCC3)n2C)n(C)c1=O	?	0.8%	10µM*	7.6%	6.0%	-2.1%
NS(=O)(=O)c1ccc(CNC(=O)c2cc(=O)c3ccccc3o2)cc1	-9.9%	23.7%	-8.2%	1.3%	3.6%	-21.8%
O=C(O)c1ccccc1NS(=O)(=O)c1cccc2cccnc12	20µM*	-4.2%	?	-31.9%	-0.1%	-8.1%
Cc1oc2ccc(O)c(CN3CCN(C)CC3)c2c1C(=O)Nc1cccc(Cl)c1C	-31.2%	-9.1%	-4.7%[59 µM]	-2.4%	5.9%	.
COc1cc(CNCCC2CCOC(C)(C)C2)ccc1O (stereo not drawn)	-19.0%	12.8%	50.1µM*	-2.4%	9.6%	-1.0%
CC(=O)OCCNc1cc(SC(C)C)c2nonc2c1[N+](=O)[O-]	-23.7%	19.2%	-2.7%	?	16.0%	-6.4%
Cn1nc([N+](=O)[O-])nc1Oc1ccccc1F	?	1.7%	1.0%[12.7 µM]	-11.6%	-25.3%	23.8µM*
O=c1cc(CO)oc(C(Nc2ccccn2)c2ccsc2)c1O (stereo not drawn)	.	.	2µM*	?	.	.
c1nnc(NC2=NCCCCC2)s1	-9.3%	4.6%	-9.0%[59 µM]	-1.0%	-10.4%	-18.7%
CN[C@@H]1[C@H](O[C@@H]2O[C@H](C)[C@@](O)(CO)[C@H]2O[C@H]2[C@H](O)[C@H](O)[C@H](N=C(N)N)[C@@H](O)[C@@H]2N=C(N)N)O[C@@H](CO)[C@H](O)[C@H]1O	.	.	10µM*	.	50.1µM*	.
COc1ccc(NCC(O)COc2ccc(C(C)(C)C)cc2)cc1 (stereo not drawn)	?	?	?	?	-17.2%	1.1%
CCCCCOc1ccc(C(=O)NCC(=O)NCC(=O)OCC)cc1	3.3%	39.6%	-15.0%	-1.3%	-2.1%	-2.0%
Cc1cc(C)cc(OCC(=O)N2CCC(c3nc4ccccc4o3)CC2)c1	-13.6%	22.1%	-3.1%[59 µM]	2.9%	-1.4%	.
CN(C)c1ccc(CNc2ccccn2)cc1	56.2µM*	-14.3%	?	50.1µM*	-10.0%	-5.0%
O=C(NCCCn1ccnc1)/C(=C/c1ccco1)NC(=O)c1ccccc1	-15.5%	43.0%	.	.	13.8%	-3.7%
Cc1ccc(S(=O)(=O)/N=C2/NC(=O)/C(=C/c3ccccc3)S2)cc1	-18.9%	10.2%	50.1µM*	?	?	?
Cn1cc(-c2csc(C(O)(c3ccccc3)C(F)(F)F)n2)cn1 (stereo not drawn)	.	.	.	.	.	-1.2%
C=C1CCN([C@@H](Cc2ccccc2)C(=O)NCCCc2ccccc2)S(=O)(=O)c2ccccc21	-2.1%	50.4%	.	.	-13.5%	-5.4%
Cc1c(C(=O)O)sc2nc3n(c(=O)c12)CCC3	50.1µM*	29.0%	39.8µM*	?	15.6%	-22.7%
COc1ccccc1Nc1ccc(Nc2ccccc2OC)nn1	?	-17.1%	50.1µM*	-33.8%	-0.6%	-0.8%
SMILES	JMJD2A Tudor inh	HP1b binding inh	G9a block	BAZ2B inh	VDR inh	PLK1 PBD inh
CCCCN1C(=N)N([C@@H](CCC)CN2CCC[C@H]2CN2C(N)=NC[C@H]2C(C)C)C[C@H]1[C@H](C)CC	-24.7%	27.9%	.	.	-24.8%	-5.3%
Cc1ccccc1NC(=O)CN1C(=O)S/C(=C\c2ccc(-c3cccc(C(=O)O)c3C)o2)C1=O	-15.8%[11.4 µM]	-33.6%	20µM*	-35.6%	15.4%	?
CCOC(=O)/C(C#N)=C1/C=Nc2ccccc2N1	-13.4%	18.9%	-8.8%[12.7 µM]	-38.9%	6.6%	-1.2%
O=C(CN1C(=O)S/C(=C/c2cccnc2)C1=O)N1CCOCC1	-8.9%	33.7%	28.6%[59 µM]	6.9%	-7.6%	-2.3%
Cc1cc(C)c2c(c1)c(C)cc1nnc(SCc3ccccc3C#N)n12	-15.9%	31.8%	-33.6%[59 µM]	?	4.1%	.
Cc1cccc(-n2c(-c3ccc(Br)o3)n[nH]c2=S)c1	79.4µM*	21.9%	.	.	-5.0%	-13.7%
CC(=O)N1CCC[C@@]2(CCN(Cc3ccccc3)C2)C1	.	.	-1.6%[12.7 µM]	.	-8.3%	.
O=C(O)/C(=C\c1ccc(Cl)c([N+](=O)[O-])c1)c1ccc(S(=O)(=O)N2CCCCC2)s1	?	-1.5%	44.7µM*	?	-26.7%	?
CC(C)c1ccccc1-n1c(-c2cccnc2)n[nH]c1=S	10µM*	30.7%	-35.7%[12.7 µM]	-20.1%	5.1%	-5.3%
CC(C)c1nn2c(=O)cc(COC(=O)c3ccccc3NC(=O)c3cccc(Cl)c3)nc2s1	5.0%	26.6%	13.6%[59 µM]	-2.2%	4.0%	.
COc1cc(OC)c(N(C)C(=O)c2cc3c(s2)-c2ccccc2OC3)cc1Cl	-30.2%	24.8%	-15.6%[59 µM]	-27.7%	-11.5%	.
c1ccc(-n2c(-c3ccco3)nnc2-c2ccco2)cc1	-3.3%	30.8%	29.9%[12.7 µM]	13.0%	3.5%	-8.1%
O=C(CN1C(=O)C(=O)N(CCC2=CCCCC2)C1=O)c1c[nH]c2ccccc12	-26.7%	2.2%	.	.	6.8%	-3.4%
O=C(Cn1c(=O)n(Cc2ccco2)c(=O)c2oc3ccccc3c21)Nc1ccc(F)c(Cl)c1	-19.4%	18.6%	-5.2%[59 µM]	-4.1%	10.2%	.
O=C1OC(Nc2nccs2)c2ccccc21 (stereo not drawn)	?	11.2%	-3.7%	-9.2%	?	23.8µM*
COc1ccc(Cl)cc1NC(=S)NNC(=O)c1cccnc1	-25.3%	2.5%	25.1µM*	4.6%	-16.9%	-17.5%
COc1ccccc1NC(=O)C(=N\O)/C(C)=N/O	?	-16.0%	10µM*	-33.6%	-15.5%	2.6%
N#Cc1ccc(/C=C(\C(=O)C(=O)O)c2ccc3ccccc3n2)cc1	1.4%	30.1%	-17.2%[12.7 µM]	79.4µM*	-4.1%	-12.6%
O=[N+]([O-])c1ccccc1/C=N/N1CCN(Cc2ccccc2)CC1	25.1µM*	?	39.8µM*	28.2µM*	-7.0%	-8.9%
COC(=O)C1CCN(c2csc3ccc(Cl)cc3c2=O)CC1	-13.4%	32.9%[57 µM]	-34.8%[59 µM]	-22.4%	19.6%	.
O=c1[nH]nc(Sc2ncnc3sccc23)n1CCc1ccccc1	-20.0%	66.4%	39.8µM*	-5.0%	1.4%	-19.9%
CC(=O)N1c2ccc(S(=O)(=O)Nc3ccc(C)c(C)c3)cc2CC1C (stereo not drawn)	-28.4%	.	.	.	.	.
